Bioassay records as filed in PubChem BioAssay.
IL-1B inflam inh: blocks inflammasome-driven IL-1 beta release. THP-1 LPS/ATP IL-1B secretion, AlphaLISA, 16 h; stronger effect = lower value. activity change, % at 57.5 µM. actives 4.7% (n = 360,000); in the data active means activity change below about -50%; inconclusive means mostly about -30% to -49%
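THP-1 cells pretreated 1 hr with compounds (up to 57.5 uM final), then stimulated with LPS (250 ng/mL final) plus ATP (1.25 mM final); secreted IL-1B measured by AlphaLISA after 16 hr, decreased signal indicating inhibition.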
TDP1 inh: blocks human tyrosyl-DNA phosphodiesterase 1 | Q9NUW8 | recombinant TDP1, AlphaScreen DNA substrate cleavage | Potency, µM (highest dose often 130 µM), inactives show top-dose activity change, negative = inhibition, usual class: inhibitors | actives 0.28% (n = 350,000); further: potency means the concentration at half of the fitted maximal effect; nearly all actives have a fitted effect of over 40% in size
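Signal: AlphaScreen proximity between streptavidin donor and anti-FITC acceptor beads on intact substrate. Reaction: Tdp1 1 nM, substrate 15 nM final, 5 min RT after 15 min compound preincubation.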
Six1-Eya2 blk: Six1/Eya2 interaction inhibition; activity change, % (test concentration not listed); actives 0.56% (n = 360,000); AlphaScreen GST-Six1/His-Eya2 binding, biochemical; stronger effect = lower value; in the data active means activity change below about -65%; inconclusive means mostly about -30% to -63%
Target sequence (O00167 whole entry, looked up): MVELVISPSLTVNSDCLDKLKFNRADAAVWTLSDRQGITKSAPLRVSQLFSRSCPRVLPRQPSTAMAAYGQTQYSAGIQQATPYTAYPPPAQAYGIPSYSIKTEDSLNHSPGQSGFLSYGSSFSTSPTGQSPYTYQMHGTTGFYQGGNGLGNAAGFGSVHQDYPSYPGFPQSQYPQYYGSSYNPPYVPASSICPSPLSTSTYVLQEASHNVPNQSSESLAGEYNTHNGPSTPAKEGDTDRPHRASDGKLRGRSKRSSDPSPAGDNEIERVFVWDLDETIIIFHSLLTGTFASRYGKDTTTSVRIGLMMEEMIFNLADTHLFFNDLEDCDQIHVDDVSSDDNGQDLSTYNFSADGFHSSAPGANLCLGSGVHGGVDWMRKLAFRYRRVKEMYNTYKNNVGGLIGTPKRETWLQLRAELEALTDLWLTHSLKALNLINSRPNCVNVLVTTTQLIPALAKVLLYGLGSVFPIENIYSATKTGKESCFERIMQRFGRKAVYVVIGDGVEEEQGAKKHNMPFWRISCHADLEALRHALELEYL
Target sequence (Q15475 whole entry, looked up): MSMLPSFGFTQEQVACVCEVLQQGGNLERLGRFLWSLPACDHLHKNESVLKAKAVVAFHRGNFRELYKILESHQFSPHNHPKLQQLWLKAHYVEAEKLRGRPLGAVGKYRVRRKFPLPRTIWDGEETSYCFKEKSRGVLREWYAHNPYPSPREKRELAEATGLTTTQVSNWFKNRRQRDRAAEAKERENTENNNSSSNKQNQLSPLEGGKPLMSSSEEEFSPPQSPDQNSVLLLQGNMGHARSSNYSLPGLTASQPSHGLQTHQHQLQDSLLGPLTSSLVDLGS
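Homogeneous AlphaScreen proximity assay pairing GST-Six1 with His-tagged Eya2 (added as 5X mix: 250 nM and 500 nM) in 50 mM Tris pH 8.0, 300 mM NaCl, 1 mM TCEP. Glutathione donor and nickel acceptor beads; 1 h, 37 °C, dark.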
TDP1 cell noCPT: qHTS for Inhibitors of human tyrosyl-DNA phosphodiesterase 1 (TDP1): qHTS in cells in absence of CPT | DT40 Tdp1-/- hTDP1 cells, no CPT, ATP luminescence, 48 h | Potency, µM (titrated, usually from 46.2 µM), without a hit: top-dose activity change, negative = growth inhibition, most hits filed as inhibitors | actives 15% (n = 420,000); further: potency means the concentration at half of the fitted maximal effect; nearly all actives have a fitted effect of over 55% in size
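Chicken DT40 Tdp1-/- cells stably complemented with human TDP1 were seeded at 400 cells/well with DMSO in place of 20 nM camptothecin. After compound pinning, cells grew at least 48 hr at 37 °C; viability read by CellTiter-Glo luminescence.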
CtBP-E1A blk: CtBP/E1A binding inhibition | actives 0.49% (n = 340,000) | activity change, % (no concentration beside the values) | AlphaScreen GST-E1A/His-CtBP binding, 1536-well; stronger effect = lower value; in the data active means activity change below about -65%; inconclusive means mostly about -30% to -63%
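Steps: dispense buffer (Tris pH 8.0, NaCl 300 mM, TCEP 1 mM, BSA, Tween 20); add 5X protein mix (GST-E1A, His-CtBP, 125 nM each); pin 23 nL compound; 2 h at 37 °C, dark; add 5X beads (50 ug/mL); 1 h; read.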
DT40 TDP1 CPT: growth inhibition of DT40 Tdp1-/-;hTDP1 cells with camptothecin (screen for TDP1 inhibitors); chicken DT40 Tdp1-/-;hTDP1 cells + 20 nM CPT, ATP luminescence, 48 h; Potency, µM (titrated, usually from 46.2 µM), for inactives: at the top dose activity change, negative = growth inhibition, hits mostly inhibitors; actives 12% (n = 420,000); further: potency means the concentration at half of the fitted maximal effect; nearly all actives have a fitted effect of over 55% in size
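Cell growth measured by CellTiter-Glo luminescence after a minimum 48 h, 37 C compound exposure with 20 nM CPT in Tdp1-knockout DT40 cells stably expressing hTDP1, seeded 400/well; qHTS titration format.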
Active calls of the source: *; ? = inconclusive; . = not tested or not shown; ! = repeats disagree; [ ] = remark or other dose. Hits are enriched below; roughly 18% of the tested compounds scored in any of these assays. Unless noted, the call rests on the fitted dose curve; in most records, active means well fitted curve in the direction sought with a large enough effect; inconclusive means small, poorly fitted or top-dose-only effect, or another doubt; inactive means no such curve, though single readings can be large; an effect the other way counts as inactive or inconclusive. On the % scale 0 is the no-effect control and ±100 the full control effect.

SMILES | IL-1B inflam inh | TDP1 inh | Six1-Eya2 blk | TDP1 cell noCPT | CtBP-E1A blk | DT40 TDP1 CPT
COc1cccc(NC(=O)c2nc(SC)ncc2Cl)c1 | 28 | 4% | -2 | ? | 5 | ?
O=C(CNc1cccc(S(=O)(=O)N2CCCC2)c1)Nc1cccc(F)c1 | -7 | -1% | 0 | ? | -3 | -19%
O=C(Nc1ccc2c(c1)OCCO2)C1CCCN(S(=O)(=O)c2cccs2)C1 (configuration not stated) | 7 | 4% | -5 | ? | -5 | 13µM*
O=S(=O)(c1ccc2[nH]c3c(c2c1)CCCC3)N1CCN(c2cccc(C(F)(F)F)c2)CC1 | . | 5% | . | ? | . | ?
Cc1cccc(C)c1NC(=O)CN(Cc1ccc(Br)cc1)S(=O)(=O)c1ccccc1 | . | . | . | 15µM* | . | ?
CCOc1ccc(S(=O)(=O)NCCC(=O)N2CCN(c3ccc(OC)cc3)CC2)cc1 | -4 | 4% | -15 | 21µM* | -21 | ?
COc1ccccc1C(=O)N/N=C/c1cnc2ccccc2n1 | 21 | 5% | -5 | -22% | 18 | 4%
Cc1ccc(C)c(NC(=O)C2CCCN(S(=O)(=O)c3c(C)nn(C)c3C)C2)c1 (configuration not stated) | 23 | 5% | 0 | 18µM* | 1 | ?
C[C@H]1CN([C@@H](C)CO)C(=O)c2c(c3ccccc3n2C)-c2ccccc2CO[C@H]1CN(C)C(=O)[C@@H]1CCCN1C | -29 | . | 6 | ? | -11 | -24%
CC1(C(=O)OCC(=O)Nc2ccccc2)CC1(Cl)Cl (configuration not stated) | 27 | -1% | 6 | 7% | -5 | 6%
COc1cccc(N2CC(C)Cn3c2nc2c3c(=O)n(CCN3CCOCC3)c(=O)n2C)c1 (configuration not stated) | -12 | 1% | 6 | -20% | -24 | -4%
CCOC(=O)c1c(NC(=O)COC(=O)c2ccc(O)cc2)sc(C(=O)NC)c1C | 14 | . | -7 | 21µM* | 0 | 18µM*
O=C1c2ccccc2C(Nc2ccc3c(c2)OCCO3)N1Cc1ccccc1 (configuration not stated) | -3 | 13% | -27 | 16µM* | ? | 29µM*
Cc1cccc(NC(=S)N/N=C(\c2ccccc2)C(C)C)c1 | 9 | 10% | -2 | 5.8µM* | -8 | ?
COc1ccc(C(=O)C2CCCN(Cc3cccn3-c3ccccn3)C2)cc1F (configuration not stated) | -52* | 3% | -4 | 15µM* | -3 | 16µM*
O=C(CC12CC3CC(CC(C3)C1)C2)NCC(c1ccc(F)cc1)N1CCOCC1 (configuration not stated) | 6 | 6% | -1 | ? | 3 | 26µM*
CNC(=O)c1c(NC(=O)c2ccc(S(=O)(=O)N3CCCCC3)cc2)sc2c1CCC2 | . | 4% | . | ? | . | ?
N#Cc1ccc2c(c1)nnn2-c1ccccc1 | . | . | 4 | -1% | -5 | 7%
COc1ccc(OC)c(C2c3[nH]c4ccccc4c3C[C@H]3C(=O)N(CCCOC(C)C)CC(=O)N23)c1 (some centres not stated) | -9 | . | -1 | ? | . | -29%
Cc1cc(C)c(C)c(S(=O)(=O)N2CCC(C(=O)Nc3ccncc3)CC2)c1C | -8 | 4% | 5 | 8.2µM* | 3 | ?
COc1ccc(Cn2cc(C(=O)O)c(=O)c3ccccc32)cc1 | 17 | 6% | 5 | 23µM* | -10 | ?
COc1cccc(NC(=O)C2CCC2)c1 | -5 | 1% | -13 | -2% | -4 | -4%
O=C(CNC(=S)N(CCCN1CCOCC1)Cc1cccs1)NC1CCCCCCC1 | -54* | -1% | 2 | 16µM* | -13 | ?
Cc1cc(NC(=O)C2CCCN(S(=O)(=O)c3cccc4nsnc34)C2)ccc1Br (configuration not stated) | . | 9% | . | ? | . | 10µM*
O=C(NCC(c1ccco1)N1CCc2ccccc21)c1ccc([N+](=O)[O-])cc1 (configuration not stated) | -4 | . | ? | -22% | -20 | -13%
SMILES | IL-1B inflam inh | TDP1 inh | Six1-Eya2 blk | TDP1 cell noCPT | CtBP-E1A blk | DT40 TDP1 CPT
CN1CCN(c2ccc(CNC(=O)C3(C)Cc4c(-c5ccc6c(c5)OCO6)ccnc4O3)cc2)CC1 (configuration not stated) | ? | . | 1 | 15µM* | -15 | ?
CCOc1ccc(NC(=O)c2oc3ccccc3c2NC(=O)C(C)(C)C)cc1 | . | -1% | . | 18µM* | . | ?
COc1cc(NC(=O)c2cc(-c3cccs3)on2)c(OC)cc1Cl | . | 8% | . | -24% | . | ?
Cc1ccc(Nc2nc(N)nc(CSc3nnnn3-c3ccccc3)n2)cc1 | 0 | 79µM* | -3 | -16% | 1 | -1%
COc1ccccc1NC(=O)N(Cc1cccs1)Cc1cc2cc3c(cc2[nH]c1=O)OCO3 | 8 | 3% | -14 | 16µM* | 2 | ?
COc1ccc(Cl)cc1NC(=O)N(C)CCc1c(C)nn(C)c1C | . | -9% | . | ? | . | -20%
COc1ccc(-c2nc(N)ncc2-c2ccc(OC)c(OC)c2)c(O)c1 | -53* | . | ? | ? | -10 | ?
CCCCN(C)CCCNC(=O)C1CCN(c2nc3ccc(CC)cc3s2)CC1 | . | 6% | . | 5.8µM* | . | 6.5µM*
OC1C=CSc2nc3ccccc3n21 (configuration not stated) | ? | 3% | -15 | 15µM* | -3 | 13µM*
COc1cccc(NC(=O)CCc2c(C)nc3nc(CNC(=O)c4cccc(F)c4)nn3c2C)c1 | 9 | 0% | ? | ? | -76* | ?
CCCCc1ccc(-c2csc(/C(C#N)=C\c3ccc(C)o3)n2)cc1 | -50* | 4% | 0 | -4% | 47 | -27%
Cc1ccc(S(=O)(=O)N2[C@@H](c3cccc(C)c3)C(C(=O)O)=C[C@H]2CC2CCCC2)cc1 | 16 | 2% | -3 | -1% | 3 | -1%
CNC(=O)CSc1nc(N)c2c3c(sc2n1)CCC3 | -1 | 1% | -4 | 2% | 1 | 2%
Cc1sc(NC(=O)CN(Cc2ccccc2)C(=O)C(C)C)c(C(N)=O)c1C | 25 | 5% | -1 | 1.2µM* | . | 1.8µM*
CC1(C)Cc2c(c(N3CCOCC3)nc3sc4c(NCc5ccco5)nnnc4c23)CS1 | -60* | 9% | -21 | 18µM* | -13 | 21µM*
O=C(Nc1cccnc1)Nc1cccc(F)c1 | 19 | 3% | -5 | 13µM* | . | -28%
